{"source": "paper PMC4336329", "about": "(PLoS ONE, 2015)", "note": "In all, about 310,000 compounds went through this assay and about 14,000 (4.5%) showed an effect of 50% or more. Effects have a minus sign here. This is one part of a sample in which strong results are shown more often than they occur.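 Also: peak tail current of the secondary pulse compared with the same well before compound.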", "data": [{"target": "human ether-à-go-go-related gene (hERG) potassium channel (human, UniProt Q12809)", "sequence (Q12809 whole entry, looked up)": "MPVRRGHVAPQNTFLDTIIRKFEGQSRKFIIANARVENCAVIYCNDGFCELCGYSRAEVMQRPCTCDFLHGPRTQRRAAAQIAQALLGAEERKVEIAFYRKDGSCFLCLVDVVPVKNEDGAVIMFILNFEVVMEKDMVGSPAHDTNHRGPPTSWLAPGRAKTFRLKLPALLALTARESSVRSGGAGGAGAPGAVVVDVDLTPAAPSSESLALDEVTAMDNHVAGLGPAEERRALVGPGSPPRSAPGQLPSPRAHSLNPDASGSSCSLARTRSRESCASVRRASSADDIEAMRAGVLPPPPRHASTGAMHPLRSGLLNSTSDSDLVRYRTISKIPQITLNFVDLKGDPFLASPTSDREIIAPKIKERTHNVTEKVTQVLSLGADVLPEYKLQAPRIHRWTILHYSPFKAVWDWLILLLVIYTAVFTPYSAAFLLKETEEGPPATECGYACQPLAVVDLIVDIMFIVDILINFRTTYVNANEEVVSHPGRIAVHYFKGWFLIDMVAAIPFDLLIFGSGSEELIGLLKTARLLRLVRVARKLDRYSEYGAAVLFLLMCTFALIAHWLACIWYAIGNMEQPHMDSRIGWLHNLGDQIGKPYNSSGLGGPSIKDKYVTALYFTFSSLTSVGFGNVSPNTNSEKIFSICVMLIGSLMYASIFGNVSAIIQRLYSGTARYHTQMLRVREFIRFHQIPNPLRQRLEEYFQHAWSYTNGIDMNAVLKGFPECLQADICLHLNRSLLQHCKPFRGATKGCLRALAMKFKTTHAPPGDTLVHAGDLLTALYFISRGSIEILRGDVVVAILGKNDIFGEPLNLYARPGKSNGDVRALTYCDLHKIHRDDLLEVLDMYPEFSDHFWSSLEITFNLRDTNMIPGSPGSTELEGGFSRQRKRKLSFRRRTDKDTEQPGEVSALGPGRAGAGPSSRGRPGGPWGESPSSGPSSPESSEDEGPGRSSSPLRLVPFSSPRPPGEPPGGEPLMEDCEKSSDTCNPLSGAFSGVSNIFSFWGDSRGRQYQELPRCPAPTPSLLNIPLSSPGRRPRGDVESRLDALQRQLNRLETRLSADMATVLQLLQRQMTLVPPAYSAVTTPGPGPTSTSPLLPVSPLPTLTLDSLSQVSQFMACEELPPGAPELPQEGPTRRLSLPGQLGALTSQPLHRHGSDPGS", "test": "primary screen, population patch clamp on CHO cells stably expressing hERG; higher = less effect of the substance", "units": {"hERG current change (%, negative = inhibition) at 10uM": "%"}, "values": [{"smiles": "COc1cccc(OC)c1C(=O)NNS(=O)(=O)c1ccc2ccccc2c1", "hERG current change (%, negative = inhibition) at 10uM": -5.2}, {"smiles": "COc1cc(CC(=O)N2CCC(n3nccc3NC(=O)C3CC3)CC2)cc(OC)c1OC", "hERG current change (%, negative = inhibition) at 10uM": 12.8}, {"smiles": "CC(C)Cn1c(N)c(C(=O)COC(=O)c2cc(C(F)(F)F)nc3ccccc23)c(=O)n(C)c1=O", "hERG current change (%, negative = inhibition) at 10uM": 0.872}, {"smiles": "CN(Cc1ccccc1)C(=O)c1nc2ccccn2c1CNCCn1cccn1", "hERG current change (%, negative = inhibition) at 10uM": -32.3}, {"smiles": "Cc1ccccc1Nc1nnc(-c2ccc(C(=O)NCCO)cc2)c2ccccc12", "hERG current change (%, negative = inhibition) at 10uM": -65.9}, {"smiles": "CCn1cc(C(=O)N2CCN(c3ccc(C(C)=O)cc3)CC2)c2cc(OC)c(OC)cc2c1=O", "hERG current change (%, negative = inhibition) at 10uM": -44.3}, {"smiles": "O=C(Nc1nccs1)C1CCCN1/C=C/C(=O)C(F)(F)F", "note": "(centres unmarked)", "hERG current change (%, negative = inhibition) at 10uM": 13.9}, {"smiles": "O=C(O)c1cccc(Cn2c(Cl)c(/C=N/NC(=O)c3ccccc3O)sc2=O)c1", "hERG current change (%, negative = inhibition) at 10uM": 12.6}, {"smiles": "Cc1ccc(SCC(=O)OCC(=O)N2CCN(C(=O)c3ccco3)CC2)c(C)c1", "hERG current change (%, negative = inhibition) at 10uM": -41.6}, {"smiles": "CCC(=O)N1CCN(c2ccccc2NC(=O)c2ccc(-c3cccc([N+](=O)[O-])c3)o2)CC1", "hERG current change (%, negative = inhibition) at 10uM": -34.1}, {"smiles": "O=S(=O)(N/N=C\\c1cn(-c2ccccc2)nc1-c1ccccc1)c1ccccc1", "hERG current change (%, negative = inhibition) at 10uM": 5.42}, {"smiles": "Cc1nc2ccccc2n1Cc1ccc(Cl)cc1", "hERG current change (%, negative = inhibition) at 10uM": -2.56}, {"smiles": "CSc1ccccc1NC(=O)CN(C)CC(=O)Nc1ccc(Cl)cc1[N+](=O)[O-]", "hERG current change (%, negative = inhibition) at 10uM": -31.6}, {"smiles": "O=C1CC(C(=O)N2CCOCC2)C2(CCCCC2)O1", "note": "(centres unmarked)", "hERG current change (%, negative = inhibition) at 10uM": 17.8}, {"smiles": "Cc1ccccc1CN1C[C@@H]2C[C@@H](c3cn[nH]c3-c3ccccc3)N3CCC[C@@]23C1=O", "hERG current change (%, negative = inhibition) at 10uM": -5.95}, {"smiles": "O=C(NNC(=S)NC(=O)c1cccs1)c1ccc(NC(=O)c2ccccc2)cc1", "hERG current change (%, negative = inhibition) at 10uM": 13.7}, {"smiles": "COc1ccc(NC(=O)N2CCCC(c3nc(-c4ccc(OC)cc4)no3)C2)cc1", "note": "(centres unmarked)", "hERG current change (%, negative = inhibition) at 10uM": -4.38}, {"smiles": "COc1ccc(CCNC(=O)C(NS(=O)(=O)c2ccc3c(c2)CCN3C(C)=O)C(C)C)cc1OC", "note": "(centres unmarked)", "hERG current change (%, negative = inhibition) at 10uM": 25.1}, {"smiles": "O=C(NC1CCCCCCC1)c1ccc(F)cc1", "hERG current change (%, negative = inhibition) at 10uM": 4.61}, {"smiles": "O=C(CSc1nc2cc([N+](=O)[O-])ccc2n1-c1ccc(F)cc1)NC1CCS(=O)(=O)C1", "note": "(centres unmarked)", "hERG current change (%, negative = inhibition) at 10uM": -52.6}, {"smiles": "O=C(O)C(=O)O.c1ccc(-c2ccccc2OCCCN2CCCCCC2)cc1", "hERG current change (%, negative = inhibition) at 10uM": -80.1}, {"smiles": "COc1ccccc1CN1C[C@@H]2C[C@@H](c3ccccc3OC)N3CCC[C@@]23C1=O", "hERG current change (%, negative = inhibition) at 10uM": -14}, {"smiles": "Cc1cc(C(=O)Nc2sc(C)c(C)c2C#N)c(C)o1", "hERG current change (%, negative = inhibition) at 10uM": 20.6}, {"smiles": "O=C(CNC(=O)c1ccco1)NCC(=O)OCc1cccc(Cl)c1", "hERG current change (%, negative = inhibition) at 10uM": -13}, {"smiles": "O=C(c1ccco1)N1CCN(Cc2nc(Cc3ccccc3)no2)CC1", "hERG current change (%, negative = inhibition) at 10uM": -8.87}, {"smiles": "CCCCN1CCN=C1Nc1ccccc1", "hERG current change (%, negative = inhibition) at 10uM": 15.2}, {"smiles": "Cc1onc(-c2ccccc2)c1-c1nnc(CN2CCN(S(=O)(=O)c3ccccc3F)CC2)o1", "hERG current change (%, negative = inhibition) at 10uM": -28.4}, {"smiles": "O=C(CSc1ccc(-c2ccco2)nn1)NCc1ccccc1Cl", "hERG current change (%, negative = inhibition) at 10uM": -49.1}, {"smiles": "Fc1ccc(/C=N/Nc2cc(N3CCOCC3)ncn2)cc1", "hERG current change (%, negative = inhibition) at 10uM": 15.4}, {"smiles": "O=C1Cc2ccccc2C(=O)N1Cc1cccc(Cl)c1", "hERG current change (%, negative = inhibition) at 10uM": 11.5}, {"smiles": "CSc1cccc(NC(=O)/C=C/c2ccc(Cl)cc2)c1", "hERG current change (%, negative = inhibition) at 10uM": -4.08}, {"smiles": "COc1ccc(N2C(=O)C3CCCN3C2c2ccccc2)cc1Cl", "note": "(centres unmarked)", "hERG current change (%, negative = inhibition) at 10uM": 7.28}, {"smiles": "NC(=S)N/N=C1\\CC(c2ccc3c(c2)OCCCO3)Oc2ccc(F)cc21", "note": "(centres unmarked)", "hERG current change (%, negative = inhibition) at 10uM": 6.23}, {"smiles": "O=C(NCC1CCN(Cc2cccc(Cl)c2)CC1)C1CCCN(c2ncnc3c2nc2n3CCCCC2)C1", "note": "(centres unmarked)", "hERG current change (%, negative = inhibition) at 10uM": -44.5}, {"smiles": "CC1=C(C(=O)Nc2cccc(C(=O)NC3CCCCC3C)c2)SCCO1", "note": "(centres unmarked)", "hERG current change (%, negative = inhibition) at 10uM": -17.8}, {"smiles": "CCCN(CC1CC1)C(=O)COC(=O)c1oc2c(F)cccc2c1C", "hERG current change (%, negative = inhibition) at 10uM": -52.8}, {"smiles": "CC(C)Cc1ccc(CN2CCCC(NC(=O)c3cnc4ccccn4c3=O)C2)cc1", "note": "(centres unmarked)", "hERG current change (%, negative = inhibition) at 10uM": -71.8}, {"smiles": "O=C(O)C(=O)O.Oc1ccccc1CN1CCN(C(c2ccccc2)c2ccccc2)CC1", "hERG current change (%, negative = inhibition) at 10uM": 17}, {"smiles": "O=[N+]([O-])c1ccc(OCC(O)CNCCNc2nccc(C(F)(F)F)n2)cc1", "note": "(centres unmarked)", "hERG current change (%, negative = inhibition) at 10uM": -79.2}, {"smiles": "CCN1CCN(CCCNC(=O)c2csc3c2CCCCC3)CC1", "hERG current change (%, negative = inhibition) at 10uM": -7.21}, {"smiles": "Cc1cc(C)c(NC(=S)NCC2CCN(C(C)c3ccccc3)C2)c(C)c1", "note": "(centres unmarked)", "hERG current change (%, negative = inhibition) at 10uM": -22.4}, {"smiles": "CCOc1cc(N2CCOCC2)c(OCC)cc1NC(=O)C(C)(C)C", "hERG current change (%, negative = inhibition) at 10uM": 17.4}, {"smiles": "Cc1ccc(OCC(O)CN2CCN(Cc3ccc4c(c3)OCO4)CC2)cc1C.Cl", "note": "(centres unmarked)", "hERG current change (%, negative = inhibition) at 10uM": -61.1}, {"smiles": "Cc1occc1-c1nnc(SCC(=O)Nc2ccc(F)cc2)n1Cc1ccccc1", "hERG current change (%, negative = inhibition) at 10uM": -49.4}]}]}
